ERK AVP inh: inhibitors of vasopressin-stimulated ERK signaling pathway; 0.99% of 72,000 active; HEK293-V1b, vasopressin-stimulated pERK AlphaScreen; Potency, µM (titrated, usually from 57.5 µM), actives largely listed as inhibitors; further: nearly all actives have a fitted effect of over 55% in size
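HEK293 cells stably expressing V1b receptor, preincubated 30 min at 37 °C with compound, then stimulated 5 min with 25 nM vasopressin. Phospho-ERK by AlphaScreen SureFire after 5 h RT; normalized to DMSO and vasopressin; AC50 by Hill fit.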
DNA Pol III inh: blocks replication by bacterial DNA polymerase III holoenzyme | reconstituted DNA polymerase III holoenzyme replication, biochemical | Potency, µM (doses to about 57.1 µM) | 0.25% of 71,000 active
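Reconstituted *E. coli* holoenzyme (0.35 nM Pol III, 1 nM beta, 154 nM SSB, 2 nM primase) was preincubated with compound for 15 min at RT. Synthesis on 1.4 nM ssM13Gori ran 35 min, then was stopped with PicoGreen/EDTA and read as dsDNA fluorescence.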
Tau filament bind: binds recombinant human tau filaments; recombinant tau filaments, thioflavin S fluorescence, 15 h; filaments grown with octadecylsulfate alongside compound; Potency, µM (series often up to 57.1 µM); AID 596; P10636; 2% of 71,000 active;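 further: actives lower thioflavin S fluorescence by blocking filaments or displacing dye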
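Recombinant tau protein (human, 1 uM final) plus 30 uM ODS in HEPES pH 7.4 with NaCl, DTT and thioflavine S. Compound present from the start; fluorescence at 510 nm after 15 h, 37 C.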
ALOX15 inhib: 15-hLO (ALOX15) enzyme inhibition; 1.4% of 74,000 active; Potency, µM (series often up to 57.1 µM), actives largely listed as inhibitors; purified 15hLO-1, xylenol orange hydroperoxide absorbance; P16050; further: nearly all actives have a fitted effect of over 55% in size
Target sequence (P16050 whole entry, looked up): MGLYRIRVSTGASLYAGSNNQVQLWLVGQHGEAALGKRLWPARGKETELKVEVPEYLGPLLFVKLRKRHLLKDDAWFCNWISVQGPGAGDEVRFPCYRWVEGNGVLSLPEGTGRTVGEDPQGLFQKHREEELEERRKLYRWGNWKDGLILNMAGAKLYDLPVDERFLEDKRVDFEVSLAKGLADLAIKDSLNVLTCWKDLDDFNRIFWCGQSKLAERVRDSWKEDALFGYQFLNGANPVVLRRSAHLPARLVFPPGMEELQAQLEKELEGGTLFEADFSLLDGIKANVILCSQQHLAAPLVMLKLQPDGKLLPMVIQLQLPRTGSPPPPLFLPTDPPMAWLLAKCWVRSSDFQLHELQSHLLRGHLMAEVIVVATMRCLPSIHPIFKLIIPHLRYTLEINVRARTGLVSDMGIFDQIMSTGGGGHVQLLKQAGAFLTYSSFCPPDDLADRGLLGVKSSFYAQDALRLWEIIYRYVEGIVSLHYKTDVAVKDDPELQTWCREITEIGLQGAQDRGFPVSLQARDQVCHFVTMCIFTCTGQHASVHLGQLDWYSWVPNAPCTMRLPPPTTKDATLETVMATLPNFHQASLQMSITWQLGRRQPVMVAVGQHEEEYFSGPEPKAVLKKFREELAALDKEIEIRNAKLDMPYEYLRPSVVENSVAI
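Purified human 15hLO-1 (40 nM final) in 25 mM Hepes pH 7.5, 0.01% Triton X-100 was preincubated with compound 15 min at room temperature, then reacted 6 min with 50 uM arachidonic acid; hydroperoxide detected by Fe-XO, 573/405 nm absorbance ratio.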
Bst PK mod: modulators of Bacillus stearothermophilus pyruvate kinase. purified pyruvate kinase, luminescence ATP production; ribose 5-phosphate activator present at AC10. Potency, µM. 1.2% of 51,000 active. AID 361; in the data active means potency below about 11 µM; inconclusive means mostly about 12 µM to 25 µM;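 the screen sought inhibitors and activators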
FLuc inh: inhibitors of firefly luciferase; purified firefly luciferase, luminescence, 8 min; Potency, µM (top dose mostly 57.1 µM), usual class: inhibitors; 2.2% of 72,000 active; further: nearly all actives have a fitted effect of over 40% in size
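Luminescence read-out after 8 min at room temperature; enzyme reaction used luciferin plus 10 uM ATP (linear range) in imidazole buffer pH 7.2 with KCl, MgCl2, Tween 20 and BSA. Each sample was run as a titration.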
A number is an active result; i = inactive; ? = inconclusive; nt = not tested or not shown; [ ] = remark or other dose. Compounds with a hit are over-represented: about 6% of the library has one in this group of screens. Unless noted, the call rests on the fitted dose curve; in most records, active means well fitted curve in the direction sought with a large enough effect; inconclusive means small, poorly fitted or top-dose-only effect, or another doubt; inactive means no such curve, though single readings can be large; an effect the other way counts as inactive or inconclusive.

SMILES	ERK AVP inh	DNA Pol III inh	Tau filament bind	ALOX15 inhib	Bst PK mod	FLuc inh
COC(=O)C/C=C\[C@@H](C)[C@@H](/C=N\O[C@@H](C)CN1CCCc2nc(C)c(C)cc21)OC	i[11.5 µM]	nt	nt	i[11.4 µM]	nt	i[11.4 µM]
Cc1nc2scc(-c3ccccc3)c2c(=O)n1N	i	i	i	i	i	i
Oc1cccc(C=NCc2ccccc2)c1O	nt	nt	nt	5.01µM	nt	nt
Oc1[nH]c2ccccc2c1C1=NCCCC1	i	i	i	i	i	i
Cc1ccccc1N=C1Nc2ccccc2CS1	i	i	i	i	nt	25µM
CCOC(=O)c1ccc2nc(NC(NC(C)=O)(C(=O)OC)C(F)(F)F)sc2c1 (configuration not stated)	nt	nt	nt	nt	i	i
CC1CCCCN1C(=O)CSc1nc2ccsc2c(=O)n1Cc1ccccn1 (configuration not stated)	25µM	i	i	i	i	i
CCN1C(=O)/C(=C2/Sc3ccc(OC)cc3N2C)SC1=Nc1cccc(O)c1	i	i	3.2µM	i	i	i
COc1cccc(C=Nc2cc(C)on2)c1O	i	i	i	i	nt	i
COc1ccc(/C=C/C(=O)c2ccc(O)cc2O)cc1OC	15.8µM	nt	nt	15.8µM	nt	nt
Ic1ccc2c(c1)N(c1ccccc1)c1cc(Nc3ccc4nc5ccc(I)cc5[n+](-c5ccccc5)c4c3)ccc1N2	i[11.5 µM]	i[11.4 µM]	4µM	i[11.4 µM]	nt	i[11.4 µM]
COc1ccc(-c2nn(-c3ccccc3)cc2/C=N/n2cnnc2)cc1OC	i	i	i	i	nt	?
O=C1C2C3CCCC3=C3CCCC3C2C(=O)N1c1ccccc1 (configuration not stated)	i	i	i	20µM	nt	i
COc1ccc2[nH]cc(CCNc3ncncc3-c3ccoc3)c2c1	?	i	i	i	nt	i[2.29 µM]
N=c1c2c(-c3ccccc3)c(-c3ccccc3)n(Cc3ccco3)c2ncn1Cc1ccco1	?	i	i	25µM	nt	i
COc1ccc(C(=O)Nc2cc(C)on2)cc1	i	i[11.4 µM]	i[11.4 µM]	i[11.4 µM]	nt	10µM
Cc1cccc2cc(CN(CCCO)C(=O)Nc3ccc(Cl)cc3)c(=O)[nH]c12	?	i	i	i	i	i
O=c1c(-c2ccc(Cl)cc2)nc2cncnc2n1Cc1ccc(F)cc1	?	i	?	i	nt	i[11.4 µM]
Cc1ccc(-n2nc3ccc(N)cc3n2)cc1	i	i	12.6µM	i	nt	2µM
Cc1nc2ncnn2c(N2CCC(C(=O)NC3CCCC3)CC2)c1Cc1ccccc1	i	i	i	i	i	i
COc1cccc(Cn2c(=O)c(-c3ccc(Cl)cc3)nc3cnc(N4CCNCC4)nc32)c1	i	i	4µM	i	nt	i[11.4 µM]
Cc1cc(OCCCCCNCCO)cc(C)c1Cl	40µM	i[11.4 µM]	2.5µM	i[11.4 µM]	nt	i
Cn1cc(-c2nc3cnc(Oc4cccc(Cl)c4)nc3n(CCC#N)c2=O)c2ccccc21	i	i	i	i	nt	i[11.4 µM]
CCCCCCOC(=O)C(C#N)c1nc2ccccc2nc1N1CCOCC1 (configuration not stated)	i	i	2.5µM	i	i	i
O=C(NCCCN1CCOCC1)c1ccc(Cc2nc3ccccc3[nH]2)cc1	nt	nt	nt	i	nt	nt
SMILES	ERK AVP inh	DNA Pol III inh	Tau filament bind	ALOX15 inhib	Bst PK mod	FLuc inh
COC(=O)[C@@H]1C(O)[C@@H](C(=O)OC)[C@H](C)N(C)[C@@H]1C (some centres not stated)	i[11.5 µM]	i[11.4 µM]	i[11.4 µM]	i[11.4 µM]	nt	i[11.4 µM]
Cc1ccc(NCCNc2ccc(C)cc2)cc1	i	i	i	i	i	i
CCc1ccc2oc(-c3cc(N=Cc4cccc(OC)c4O)ccc3O)nc2c1	i	i	13µM	i	1.3	1.3µM
O=C1CC(c2cccs2)Cc2nc(NCC3CCCO3)ncc21 (configuration not stated)	20µM	i	i	i	i	i
c1coc(-c2nc3ccccc3nc2-c2ccco2)c1	i	25.1µM	12.6µM	25.1µM	nt	i
Cc1cc(S(=O)(=O)Nc2ccccc2C(=O)O)ccc1F	nt	nt	nt	i	nt	nt
Cc1ccccc1CNc1ncnc2c1ncn2[C@@H]1O[C@@H](CO)[C@H](O)[C@@H]1O	i	i	i	i	nt	i
Cc1ccccc1-c1nccc(-n2ccnc2)n1	i	i	i	?	nt	i[2.29 µM]
C[C@H]1[C@H](C)CC[C@]2(C(=O)O)CC[C@]3(C)C(=CC[C@@H]4[C@]5(C)C[C@H](O)[C@@H](O)[C@@](C)(CO)[C@@H]5[C@H](O)C[C@@]43C)[C@H]12	i[11.5 µM]	i[11.4 µM]	i[11.4 µM]	i[11.4 µM]	nt	i[11.4 µM]
CC(=O)Nc1nc(COc2ccccc2)cs1	i	i	i	i	nt	i
O=c1c(-c2cc(F)cc(F)c2)nc2cncnc2n1Cc1ccccc1	?	i	32µM	i	nt	i[11.4 µM]
CCOc1ccc2nc(-c3ccccc3)[nH]c2c1	i	i	i	i	2	3.2µM
CCc1ccc(C2CC(=O)N3CN(c4ccccc4)CSC3=C2C#N)cc1 (configuration not stated)	i	i	?	2.51µM	nt	i
O=C(CSc1nnc(COc2cccc3cccnc23)o1)c1ccc(F)cc1	?	i	i	i	10	i
COc1ccc(-c2cn3c(n2)CCC3)cc1	i	i	i	i	nt	16µM
Cc1ccc(S(=O)(=O)N2CCN(C3CC(=O)N(Cc4ccccc4)C3=O)CC2)cc1C (configuration not stated)	i	i	i	i	i	i
Cc1nc2ncnn2c(Nc2ccc3c(c2)OCO3)c1Cc1ccccc1	25µM	i	i	i	i	i
O=C(Nc1ccc(-c2nc3ccccc3o2)c(O)c1)c1cc(-n2cnnc2)ccc1Cl	6.3µM	i	i	i	nt	i
COC(=O)c1sc(NC(=O)c2ccoc2C)nc1C	i	i	i	i	i	i
COc1cccc(Cn2c(=O)c(-c3ccc(Cl)cc3)nc3cnc(N4CCN(C)CC4)nc32)c1	i	i	?	i	nt	i[11.4 µM]
Cc1ccc(CNc2ccc(O)cc2)cc1	?	i	10µM	?	i	nt
CC(CCc1ccccc1)NC(=O)C1CCN(C(=O)c2sccc2-n2cccc2)CC1 (configuration not stated)	i	i	i	i	nt	i

Bioassay records (PubChem)
